Assay [1] has as its target Progesterone receptor (Homo sapiens) (UniProt P06401). The assay is described as follows: qHTS assay to identify small molecule antagonists of the progesterone receptor (PR) signaling pathway (AID 1346795; active = well fitted inhibition curve with a large enough effect in the signal ratio in the repeat runs, not every such curve was filed as active; the % refers to the signal ratio; note: potency is the fitted concentration of half-maximal effect). Summed up:
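Stimulus R5020 at 1 nM final; cells HEK293T PR-UAS-bla; medium with 2% charcoal-stripped FBS; compound exposure 16 hr at 37C, 5% CO2; detection by FRET beta-lactamase substrate, 2 hr, room temperature.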
(In general: qHTS replaces the single test concentration by a dilution series.)

The nature of assay [2]: qHTS assay to identify small molecule antagonists of the progesterone receptor (PR) signaling pathway - cell viability counter screen (AID 1346798). Note: nearly all actives have a fitted effect of over 50% in size. Note: potency is the fitted concentration of half-maximal effect. The essentials:
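In the same plates used for the beta-lactamase readout, cell viability of compound- and R5020-treated PR-UAS-bla HEK293T cells (16 hr, 37C) was assessed by CellTiter-Glo luminescence.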

Assay [3] in a line: qHTS assay to identify small molecule agonists of the progesterone receptor (PR) signaling pathway - cell viability counter screen (AID 1346799; calls by dose curve; note: nearly all actives have a fitted effect of over 45% in size; note: potency is the fitted concentration of half-maximal effect). The essentials: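 Multiplexed viability read: CellTiter-Glo luminescence, 30 min RT, following LiveBLAzer FRET measurement on PR-UAS-bla HEK293T cells exposed to compounds 16 hr.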
Assay [4] can be described thus: qHTS assay to identify small molecule antagonists of the TGF-beta/Smad signaling pathway - cell viability counter screen (AID 1346824). Note: nearly all actives have a fitted effect of over 50% in size. Note: potency is the fitted concentration of half-maximal effect. Summed up:
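Cytotoxicity counter-screen run in the same wells as the beta-lactamase Smad reporter read: CellTiter-Glo luminescence after 30 min at room temperature. HEK 293T SBE-bla cells had 5 hr compound exposure at 37 C with TGF-beta1 (0.25 ng/mL stock).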

A short description of assay [5]: qHTS assay to identify small molecule agonists of the TGF-beta/Smad signaling pathway - cell viability counter screen (AID 1346829). Note: nearly all actives have a fitted effect of over 45% in size. Note: potency is the fitted concentration of half-maximal effect. Summed up: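 Compound-treated SBE-bla HEK 293T cells (5 hr, 37 C) were assessed for viability with CellTiter-Glo in parallel with the reporter read.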
Assay [6] is described as follows: qHTS assay to identify small molecule agonists of the TGF-beta/Smad signaling pathway (AID 1346859; active = well fitted activation curve with a large enough effect in the signal ratio in the repeat runs, not every such curve was filed as active; the % refers to the signal ratio; note: series mostly up to about 77 µM). The essentials:
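Screening used HEK 293T SBE-bla cells at 4,000/well. Test agents: 5 hr, 37 C. Detection: FRET substrate, 2 hr RT, then excitation 405 nm with emissions at 460 and 530 nm.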

For assay [7], the target named is Thyrotropin-releasing hormone receptor (Homo sapiens) (UniProt P34981). Put plainly: qHTS assay to identify small molecule antagonists of the thyrotropin-releasing hormone receptor (TRHR) signaling pathway (AID 1346877; active = well fitted inhibition curve with a large enough effect in the repeat runs, not every such curve was filed as active; note: series mostly up to about 51 µM). The essentials:
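Kinetic fluorescence (3 min, 1 s resolution) following stimulation with TRH at 1 nM final; HEK293 cells bearing human TRHR; 5 min compound preincubation at RT; concentration-response over 15 points, triplicates.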

The target is the same in assay [8]. The assay is described as follows: qHTS assay to identify small molecule agonists of the thyrotropin-releasing hormone receptor (TRHR) signaling pathway (AID 1346891; calls by dose curve; note: series mostly up to about 58 µM). Summed up: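 Readout was intracellular calcium fluorescence in TRHR-Hek293 cells. Cells were incubated 18 h, dye-loaded 2 h at 37 °C, and treated with compound in agonist mode.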
Assay [9] is described as follows: Human pregnane X receptor (PXR) small molecule agonists, qHTS cell viability counter screen (AID 1346977). Note: nearly all actives have a fitted effect of over 50% in size. Note: potency is the fitted concentration of half-maximal effect. Summed up: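 In each well, the PXR reporter HepG2 line was checked for viability: CellTiter-Fluor reagent added 23hr post-dosing, fluorescence read after 1hr incubation at 37C.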
Assay [10] can be described thus: Caspase-3/7 induction in HepG2 cells by small molecules, qHTS assay (AID 1346978). Note: nearly all actives have a fitted effect of over 15% in size. Note: potency is the fitted concentration of half-maximal effect. The essentials: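 Caspase-3/7 induction was measured by Caspase-Glo 3/7 luminescence (30 min, room temperature) after a 17 hr compound exposure of wild-type HepG2 cells seeded at 2,000 per well and pre-incubated 5 hr.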
Assay [11] is described as follows: Caspase-3/7 induction in CHO-K1 cells by small molecules, qHTS assay (AID 1346980). Note: nearly all actives have a fitted effect of over 15% in size. Note: potency is the fitted concentration of half-maximal effect. The essentials:
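Luminescent Caspase-Glo 3/7 read (30min, room temperature) quantified apoptosis induction. Cells were wild-type CHO-K1, treated with compound for 17hr at 37 C and 5% CO2.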

Assay [12] in a line: Caspase-3/7 induction in HepG2 cells by small molecules, qHTS cell viability counter screen (AID 1346981). Note: nearly all actives have a fitted effect of over 30% in size. Note: potency is the fitted concentration of half-maximal effect. The essentials:
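In this quantitative HTS counter screen, compounds delivered in DMSO were left on unmodified HepG2 cells for 16 hr at 37 C. Viability was then determined fluorometrically with CellTiter-Fluor, in parallel with caspase-3/7 induction in the same wells.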

Assay [13] concerns the target Nuclear receptor subfamily 1 group I member 2 (Rattus norvegicus) (UniProt Q9R1A7). Put plainly: Rat pregnane X receptor (rPXR) activation by small molecules, qHTS assay (AID 1346983). Note: nearly all actives have a fitted effect of over 20% in size. As to conditions: rPXR luciferase reporter cells, One-Glo luminescence, 24 h; stronger effect = higher value. The essentials:
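Luminescent readout (One-Glo luciferase, 30 min room temperature) followed 24 hr compound treatment at 37 C of rPXR cells plated 2,000 per well and preincubated 5hr; qHTS format with compounds delivered in DMSO.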

The target in assay [14] is Nuclear receptor subfamily 1 group I member 2 (Homo sapiens) (UniProt O75469). Put plainly: CYP3A4 induction through human pregnane X receptor (PXR) by small molecules, qHTS assay (AID 1346984). Note: nearly all actives have a fitted effect of over 40% in size. Summed up: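 Induction measured in HepG2-based DPX-2 cells co-expressing human PXR and a CYP3A4 promoter-driven luciferase. After a 24-hour compound exposure, cells received CYP3A4 luciferin substrate at 3uM final for 3 hours, and light output was then recorded.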

The target is the same in assay [15]. Put plainly: Human pregnane X receptor (PXR) activation by small molecules, qHTS assay (AID 1346985). Note: nearly all actives have a fitted effect of over 40% in size. Summed up:
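DPX-2 cells (HepG2 co-transfected with a PXR response element and a CYP3A4-promoter luciferase construct) were seeded at 2,000 per well, rested 5 hr at 37C, then exposed to DMSO-dissolved compounds for 24 hr. Activation was read as luciferase luminescence.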

The target in assay [16] is Cytochrome P450 2D6 (Homo sapiens) (UniProt P10635). The assay is described as follows: Cytochrome P450 Family 2 Subfamily D Member 6 (CYP2D6) small molecule antagonists: luciferase reporter qHTS assay (AID 1671196). Note: nearly all actives have a fitted effect of over 50% in size. Note: potency is the fitted concentration of half-maximal effect. Summed up:
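Test chemicals meet CYP2D6 plus proluciferin substrate (10 min, RT); NADPH regenerating solution then drives turnover for 1 h. Detection reagent halts the reaction; luminescence measured after 20 min.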
In general terms: Reporter assays use an easily measured gene product as a stand-in for the process of interest.

In assay [17] the target is Cytochrome P450 2C19 (Homo sapiens) (UniProt P33261). The assay is described as follows: Cytochrome P450 Family 2 Subfamily C Member 19 (CYP2C19) small molecule antagonists: luciferase reporter qHTS assay (AID 1671197). Note: nearly all actives have a fitted effect of over 65% in size. Note: potency is the fitted concentration of half-maximal effect. The essentials: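 P450-Glo CYP2C19 screening system; proluciferin substrate; DMSO compound stocks; 10 min RT preincubation; NADPH regeneration, 1 h at 37C; luciferin detection reagent, 20 min RT; luminescence as RLU.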

For assay [18], the target named is Cytochrome P450 2C9 (Homo sapiens) (UniProt P11712). The assay is described as follows: Cytochrome P450 Family 2 Subfamily C Member 9 (CYP2C9) small molecule antagonists: luciferase reporter qHTS assay (AID 1671198). Note: nearly all actives have a fitted effect of over 50% in size. Note: potency is the fitted concentration of half-maximal effect. Summed up:
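Enzyme-substrate mix preincubated with compound 10 min at room temperature; reaction started with NADPH regeneration solution, 1 h 37C. Luminescent luciferin product read after 20 min detection reagent.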

The nature of assay [19]: Caspase-3/7 induction in CHO-K1 cells by small molecules, qHTS cell viability counter screen (AID 1346979). Note: nearly all actives have a fitted effect of over 35% in size. Note: potency is the fitted concentration of half-maximal effect. The essentials: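 Following a 5hr settling period, CHO-K1 cells at 1,500 per well received DMSO-dissolved compounds. Cell viability was quantified 16hr later by CellTiter-Fluor fluorescence, measured after 1hr with reagent at 37C.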
Assay [20] concerns the target Nuclear receptor subfamily 1 group I member 2 (Homo sapiens) (UniProt O75469). The assay is described as follows: Human pregnane X receptor (PXR) small molecule agonists, qHTS assay (AID 1346982). Note: nearly all actives have a fitted effect of over 35% in size. Note: potency is the fitted concentration of half-maximal effect. Summed up: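 Reporter HepG2 cells expressing PXR-Luc are cultured in charcoal-stripped FBS (5%), treated with compounds for 24 hr at 37 C, and assayed by ONE-Glo luminescence after 30 min at room temperature.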

SMILES strings stand for the structures. Values joined by “and” are separate entries in the source; they are usually repeats but may differ in a detail not shown here. Equal entries are not always repeated. Records with an inconclusive call do not appear. Where a structure was tested more than once in an assay, its records may differ in their call. Active and inactive are the calls of the source. Unless noted, calls come from the whole dose curve; as a rule, active = well fitted curve in the direction sought with a large enough effect in the repeat runs; inconclusive = weak or mixed curves; inactive = no such curve, though single readings can be large; an effect the other way counts as inactive or inconclusive.
% is set by controls: 0 for no effect and ±100 for the full control effect.

Sequence of Progesterone receptor (Homo sapiens) (P06401 whole entry, looked up): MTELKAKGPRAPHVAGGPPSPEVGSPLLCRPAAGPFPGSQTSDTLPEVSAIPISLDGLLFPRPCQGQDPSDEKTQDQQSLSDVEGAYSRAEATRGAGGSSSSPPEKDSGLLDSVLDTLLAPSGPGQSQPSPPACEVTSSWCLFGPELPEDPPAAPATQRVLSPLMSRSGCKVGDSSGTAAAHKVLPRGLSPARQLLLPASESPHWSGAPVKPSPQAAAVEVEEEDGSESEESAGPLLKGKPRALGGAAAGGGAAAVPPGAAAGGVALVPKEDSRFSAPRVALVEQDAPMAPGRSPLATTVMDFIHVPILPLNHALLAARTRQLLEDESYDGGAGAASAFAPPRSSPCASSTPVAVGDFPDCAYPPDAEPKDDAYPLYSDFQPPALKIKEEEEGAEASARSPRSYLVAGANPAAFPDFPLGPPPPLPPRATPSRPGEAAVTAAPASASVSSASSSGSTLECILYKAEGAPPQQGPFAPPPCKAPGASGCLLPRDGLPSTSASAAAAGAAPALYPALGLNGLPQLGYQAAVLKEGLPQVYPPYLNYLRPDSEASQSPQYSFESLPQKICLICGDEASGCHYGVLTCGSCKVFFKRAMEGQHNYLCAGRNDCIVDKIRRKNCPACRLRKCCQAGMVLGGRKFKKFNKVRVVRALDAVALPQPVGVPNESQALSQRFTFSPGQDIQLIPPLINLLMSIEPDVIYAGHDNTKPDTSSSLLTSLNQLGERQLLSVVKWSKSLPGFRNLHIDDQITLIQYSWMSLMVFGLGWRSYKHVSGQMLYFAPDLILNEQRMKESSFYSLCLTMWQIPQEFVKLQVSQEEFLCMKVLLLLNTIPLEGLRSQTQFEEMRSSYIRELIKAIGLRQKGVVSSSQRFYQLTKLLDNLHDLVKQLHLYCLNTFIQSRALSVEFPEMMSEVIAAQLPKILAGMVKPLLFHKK
Sequence of Cytochrome P450 2D6 (Homo sapiens) (P10635 whole entry, looked up): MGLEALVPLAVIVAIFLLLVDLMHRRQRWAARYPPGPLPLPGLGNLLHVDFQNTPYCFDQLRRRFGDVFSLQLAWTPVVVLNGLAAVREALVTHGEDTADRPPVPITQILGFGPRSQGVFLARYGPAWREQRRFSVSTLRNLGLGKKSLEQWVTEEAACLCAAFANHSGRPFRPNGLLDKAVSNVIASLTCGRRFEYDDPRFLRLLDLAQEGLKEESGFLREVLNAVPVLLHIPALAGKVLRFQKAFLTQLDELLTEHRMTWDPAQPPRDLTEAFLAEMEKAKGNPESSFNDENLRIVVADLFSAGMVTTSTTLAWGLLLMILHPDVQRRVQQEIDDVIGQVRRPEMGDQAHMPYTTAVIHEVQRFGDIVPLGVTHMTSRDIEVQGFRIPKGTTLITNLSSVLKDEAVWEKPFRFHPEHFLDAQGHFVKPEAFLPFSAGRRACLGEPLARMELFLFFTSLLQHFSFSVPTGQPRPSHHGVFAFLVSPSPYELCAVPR
Sequence of Thyrotropin-releasing hormone receptor (Homo sapiens) (P34981 whole entry, looked up): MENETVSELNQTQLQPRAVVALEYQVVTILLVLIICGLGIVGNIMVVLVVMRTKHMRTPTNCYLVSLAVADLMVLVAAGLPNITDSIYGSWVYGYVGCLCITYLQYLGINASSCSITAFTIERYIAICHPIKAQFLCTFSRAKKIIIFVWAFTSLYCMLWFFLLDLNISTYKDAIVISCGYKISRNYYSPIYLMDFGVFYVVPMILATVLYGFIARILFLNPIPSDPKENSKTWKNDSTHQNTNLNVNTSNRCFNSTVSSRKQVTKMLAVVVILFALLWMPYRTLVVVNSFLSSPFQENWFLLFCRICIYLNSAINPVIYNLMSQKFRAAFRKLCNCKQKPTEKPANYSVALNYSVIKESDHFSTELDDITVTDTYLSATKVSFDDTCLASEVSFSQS
Sequence of Nuclear receptor subfamily 1 group I member 2 (Rattus norvegicus) (Q9R1A7 whole entry, looked up): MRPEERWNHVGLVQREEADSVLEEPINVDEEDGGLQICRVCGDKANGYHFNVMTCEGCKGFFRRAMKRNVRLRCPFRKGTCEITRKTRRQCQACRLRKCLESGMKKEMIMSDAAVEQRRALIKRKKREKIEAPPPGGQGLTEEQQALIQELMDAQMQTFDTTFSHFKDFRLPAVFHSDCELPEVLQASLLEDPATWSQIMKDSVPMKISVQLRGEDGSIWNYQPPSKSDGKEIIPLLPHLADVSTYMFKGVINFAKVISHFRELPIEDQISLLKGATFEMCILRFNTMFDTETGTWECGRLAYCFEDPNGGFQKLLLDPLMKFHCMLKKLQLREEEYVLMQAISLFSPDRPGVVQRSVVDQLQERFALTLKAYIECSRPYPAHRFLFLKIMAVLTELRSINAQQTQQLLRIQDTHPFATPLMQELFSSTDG
Sequence of Cytochrome P450 2C19 (Homo sapiens) (P33261 whole entry, looked up): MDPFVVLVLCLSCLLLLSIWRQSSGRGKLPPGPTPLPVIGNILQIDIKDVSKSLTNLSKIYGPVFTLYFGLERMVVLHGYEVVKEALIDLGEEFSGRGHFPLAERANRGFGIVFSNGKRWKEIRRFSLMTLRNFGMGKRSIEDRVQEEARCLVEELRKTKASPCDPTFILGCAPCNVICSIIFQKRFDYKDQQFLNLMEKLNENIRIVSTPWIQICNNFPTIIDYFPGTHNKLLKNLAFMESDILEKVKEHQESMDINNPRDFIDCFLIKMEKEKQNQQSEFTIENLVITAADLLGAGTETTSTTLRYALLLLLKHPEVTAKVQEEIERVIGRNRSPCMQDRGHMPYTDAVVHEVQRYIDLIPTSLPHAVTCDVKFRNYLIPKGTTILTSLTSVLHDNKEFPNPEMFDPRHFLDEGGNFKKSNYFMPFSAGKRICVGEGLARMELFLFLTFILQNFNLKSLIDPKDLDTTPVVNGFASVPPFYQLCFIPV
Sequence of Cytochrome P450 2C9 (Homo sapiens) (P11712 whole entry, looked up): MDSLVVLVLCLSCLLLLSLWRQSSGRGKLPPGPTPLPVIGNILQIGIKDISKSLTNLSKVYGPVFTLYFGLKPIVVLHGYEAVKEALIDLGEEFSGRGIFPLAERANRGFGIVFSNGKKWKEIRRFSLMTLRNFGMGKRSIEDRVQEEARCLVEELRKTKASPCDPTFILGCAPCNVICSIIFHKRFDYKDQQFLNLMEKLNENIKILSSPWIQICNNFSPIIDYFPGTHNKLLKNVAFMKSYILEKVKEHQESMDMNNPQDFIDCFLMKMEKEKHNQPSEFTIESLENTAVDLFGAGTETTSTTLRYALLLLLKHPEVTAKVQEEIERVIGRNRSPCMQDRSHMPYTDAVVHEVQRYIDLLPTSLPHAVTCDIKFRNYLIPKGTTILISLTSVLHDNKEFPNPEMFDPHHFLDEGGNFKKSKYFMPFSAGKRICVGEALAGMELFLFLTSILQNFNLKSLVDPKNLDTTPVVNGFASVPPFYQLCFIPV
Sequence of Nuclear receptor subfamily 1 group I member 2 (Homo sapiens) (O75469 whole entry, looked up): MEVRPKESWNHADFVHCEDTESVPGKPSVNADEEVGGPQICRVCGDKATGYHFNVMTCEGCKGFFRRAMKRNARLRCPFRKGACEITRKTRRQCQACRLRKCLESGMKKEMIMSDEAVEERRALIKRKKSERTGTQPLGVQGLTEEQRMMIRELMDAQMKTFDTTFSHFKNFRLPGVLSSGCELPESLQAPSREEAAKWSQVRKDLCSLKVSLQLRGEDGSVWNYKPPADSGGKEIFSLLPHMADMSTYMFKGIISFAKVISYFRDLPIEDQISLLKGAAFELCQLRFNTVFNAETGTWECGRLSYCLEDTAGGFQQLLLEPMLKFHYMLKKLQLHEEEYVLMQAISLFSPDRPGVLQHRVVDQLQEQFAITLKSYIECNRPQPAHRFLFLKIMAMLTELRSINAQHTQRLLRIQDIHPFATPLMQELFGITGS

For the compound `CCCNC(C)C(=O)Nc1ccccc1C` (centres undefined), the Potency result in assay [1], in [2], in [3], in assay [4], in [5] and in assay [7] was “inactive” in each case. Further, the Potency entry in [8], in [9], in [10], in assay [11], in assay [12] and in [14] was “inactive” throughout. Further, the Potency result in assay [15], in assay [17] and in [18] was “inactive” throughout. For the same compound, the outcome in [6] was inactive. Further, the max activation in assay [13] was -2.15% (inactive). In addition, in assay [16], the Potency is 27.5 µM (active).

Turning to `CC(=O)Nc1ccc(C(=O)CCl)cc1`, the Potency result in assay [1], in assay [2], in assay [3], in assay [4], in assay [5] and in assay [7] was “inactive” in each case. In addition, the Potency result in assay [8], in assay [10], in [11] and in assay [12] was “inactive” in each case. The call in assay [6] was inactive. Besides, the Potency entry in assay [9] was “inactive and 61.1 µM (active)”; in [19], 54.8 µM (active) and 17.2 µM (active); in assay [17] it was “inactive and 79.6 µM (active)”; in assay [18], 63.3 µM (active).

As for `CCC(CO)(CO)COCC(CC)(CO)CO`, the Potency entry in assay [1], in [2], in assay [3], in assay [4], in assay [5] and in assay [7] was “inactive” in each case. The Potency result in assay [8], in assay [10], in assay [19], in assay [11], in assay [12] and in assay [20] was “inactive” throughout. Moreover, the Potency entry in [16] and in assay [17] was “inactive” throughout. In assay [6], the outcome was inactive.

With `CCc1cc(C(C)(C)C)c(O)c(C(C)(C)C)c1`, the Potency result in assay [1], in assay [2], in assay [3], in [4], in assay [5] and in [7] was “inactive” throughout. Besides, the Potency entry in [8], in assay [9], in assay [10], in [19], in assay [11] and in [12] was “inactive” each time. Moreover, in assay [16], the Potency result is “inactive”. Besides, the outcome in [6] was inactive. The Potency entry is “inactive and 34.4 µM (active)” in [20]; 71.7 µM (active) and inactive in assay [17].

On to `CC(=O)OCC1=C(C(=O)O)N2C(=O)[C@@H](NC(=O)Cc3cccs3)[C@H]2SC1`, for which the Potency entry in [1], in assay [2], in [3], in assay [4], in [5] and in assay [7] was “inactive” in each case. The Potency entry in [8], in assay [10], in assay [11], in assay [12], in assay [20] and in assay [14] was “inactive” each time. For the same compound, the Potency entry in assay [15], in [16] and in assay [17] was “inactive” throughout. Also, in [6], the call was inactive. Further, the max activation in assay [13] was -1.19% (inactive).

Take `CCn1cc(C(=O)O)c(=O)c2cc(F)c(N3CCNC(C)C3)c(F)c21` (centres undefined): the Potency result in [1], in assay [2], in assay [3], in assay [4], in assay [5] and in [9] was “inactive” each time. Besides, the Potency result in [10], in [11], in assay [12], in assay [14], in assay [15] and in assay [16] was “inactive” throughout. For the same compound, the Potency result in assay [18] was “inactive”. Also, the result in assay [6] was inactive. The max activation in assay [13] was -0.533% (inactive).

As for `COc1ccc(CCN2CCC(Nc3nc4ccccc4n3Cc3ccc(F)cc3)CC2)cc1`, the Potency was 18.8 µM (active) in [1]; 17.6 µM (active) and 23.7 µM (active) in assay [2]; 14 µM (active) in [3]; 39.8 µM (active) in [4]; 44.6 µM (active) in [5]; 3.94 µM (active) and 13.3 µM (active) in assay [9]. Moreover, the Potency in assay [10] was 7.86 µM (active); in assay [19] it was 7.86 µM (active) and 23.7 µM (active); in assay [11], 11.1 µM (active); in assay [12] it was 8.82 µM (active) and 29.8 µM (active). The result in assay [6] was inactive. Moreover, the Potency result in assay [7] and in assay [8] was “inactive” throughout.

Values taken from PubChem BioAssay (Tox21).
